This is an account of results in PubChem BioAssay AID488969 (Vanderbilt High Throughput Screening Facility, 2010).

Over roughly 110,000 compounds, “z-score” has its median near -0.1; the highest 2% begin near 2. This excerpt belongs to a sample that is enriched for the highest values. Calls of active or inactive are those of the source.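 The calls were made as follows: active = z-score in the third read window above 3 or below -3; inactive = the rest.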

Metabotropic glutamate receptor 8 (Rattus norvegicus), sequence (P70579 whole entry, looked up): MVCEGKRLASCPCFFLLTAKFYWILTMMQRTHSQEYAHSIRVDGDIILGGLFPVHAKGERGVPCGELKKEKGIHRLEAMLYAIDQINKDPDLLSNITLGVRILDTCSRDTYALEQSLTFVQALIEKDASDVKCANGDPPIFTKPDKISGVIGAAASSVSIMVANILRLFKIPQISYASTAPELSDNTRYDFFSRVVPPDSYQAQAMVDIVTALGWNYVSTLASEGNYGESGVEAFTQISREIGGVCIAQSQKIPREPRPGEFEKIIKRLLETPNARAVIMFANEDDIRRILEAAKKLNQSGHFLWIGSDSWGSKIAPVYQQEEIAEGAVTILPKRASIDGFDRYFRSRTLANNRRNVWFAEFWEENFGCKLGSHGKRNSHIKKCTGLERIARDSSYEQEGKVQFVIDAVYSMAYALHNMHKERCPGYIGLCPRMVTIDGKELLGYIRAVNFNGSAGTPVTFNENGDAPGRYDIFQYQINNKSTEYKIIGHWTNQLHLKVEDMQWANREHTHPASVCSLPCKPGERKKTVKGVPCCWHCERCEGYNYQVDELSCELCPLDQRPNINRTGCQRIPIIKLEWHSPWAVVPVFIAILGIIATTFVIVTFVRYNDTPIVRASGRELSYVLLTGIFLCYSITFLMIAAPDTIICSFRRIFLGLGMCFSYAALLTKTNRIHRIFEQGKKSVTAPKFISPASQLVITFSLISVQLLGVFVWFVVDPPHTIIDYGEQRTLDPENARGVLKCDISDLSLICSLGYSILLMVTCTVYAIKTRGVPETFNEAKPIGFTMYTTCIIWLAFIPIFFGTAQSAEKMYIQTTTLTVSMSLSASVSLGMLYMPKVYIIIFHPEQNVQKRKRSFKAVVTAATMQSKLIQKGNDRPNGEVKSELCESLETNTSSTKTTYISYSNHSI

The assay concerns the target Metabotropic glutamate receptor 8 (Rattus norvegicus) (UniProt P70579). Description: rat mGluR8 modulators via GIRK flux, primary screen, cell-based, thallium flux, HTS (AID 488969). Conditions: HEK293 rat mGluR8, GIRK (G protein-gated inwardly rectifying potassium channel) thallium flux, FluoZin2; at 10 µM; stronger effect = higher value; submaximal glutamate (EC20) added with thallium.
Turning to `Cc1nn(-c2ccccc2)c2c1C1(C(=O)N(C)c3ccccc31)C(C#N)=C(N)O2` (stereo not drawn), the z-score came to -0.0421.

Turning to `COc1cccc(C(=O)Nc2nc(-c3ccccc3)c(-c3ccccc3)o2)c1`, the z-score was 7.83 (active).

In the case of `CCCOC(=O)c1ccc(NC(=O)c2ccc(Br)o2)cc1`, the z-score is -0.692.

Regarding `O=C(CN1C(=O)/C(=C/c2ccccc2F)Oc2ccccc21)N1CCN(c2ccccn2)CC1`, the z-score was 6.44 (active).

The molecule `CC(C)C(=O)Nc1cccc(NC(=O)c2ccc(Cl)cc2Cl)c1` showed a z-score of -0.304.

In the case of `O=C(/C=C/c1ccc2c(c1)OCCCO2)c1ccc2ccccc2c1O`, the z-score was found to be 0.573.

In turn, `Cc1ccc(Cn2c(SCC(=O)Nc3cc(C)on3)nc3ccccc3c2=O)cc1` had a z-score of 1.07.

For the molecule `CC(C)Cn1cnc2sc3c(c2c1=N)CCCC3`, the z-score is 3.07 (active).

Molecule `CCOC(=O)C1(C(=O)OCC)CC1c1ccccc1` (stereo not drawn) registered a z-score of -0.0513.

With `C=CCn1c(-c2ccc(S(=O)(=O)N3CCOCC3)cc2)csc1=Nc1ccccc1`, the z-score is 0.017.

Consider `COc1ccc(C)cc1NS(=O)(=O)c1ccc(Br)s1`, for which the z-score was 0.369.

In the case of `COc1ccc(-c2noc(-c3cc(C)cc(C)c3)n2)cc1OC`, the z-score amounted to 0.138.

Take `Cc1cccc(N2CCN(C(=O)Cn3nc(Cc4ccncc4)c4ccccc4c3=O)CC2)c1C`: the z-score came out at -0.488.

As for `CC(C)C1Cc2c(sc3[nH]c(=S)n(Cc4ccccc4)c(=O)c23)CO1` (stereo not drawn), the z-score is 5.29 (active).

Molecule `CCN(CC)CC(=O)Nc1ccc2c(c1)N(C(=O)CN(CC)CC)c1ccccc1CC2` registered a z-score of -0.342.

For the molecule `CC(=O)c1ccc(OCC(O)CN2C(C)CCCC2C)cc1` (stereo not drawn), the z-score turned out to be -0.288.

`CCCOc1ccc(C(=O)NC(=S)Nc2nc(C)c(C(=O)N(C)C)s2)cc1`: the z-score was 0.54.

The molecule `S=C(Nc1ccc(Cl)cc1)N1CCCCC1` came in with a z-score of -0.262.

In turn, `O=C(Nc1nnc(C2=COCCO2)o1)c1ccc(Cl)cc1` showed a z-score of 0.709.

`S=c1[nH]nc(-c2ccco2)n1/N=C/C=C/c1ccco1` came in with a z-score of -0.366.

`CC1CCN(c2ncccc2C(=O)O)CC1`: the z-score was 4.14 (active).

The molecule `CCCC(C)NC(=O)c1ccc2[nH]c3c(c2c1)CC(C)CC3` (stereo not drawn) gave a z-score of -0.815.

The molecule `O=C(c1ccc(O)cc1)c1ccc(Cl)cc1` came in with a z-score of -0.563.

In the case of `N#Cc1cn(-c2ccccc2)nc1-c1ccco1`, the z-score is -0.0798.

With `CCCc1cc(=O)n2[nH]c(C)cc2n1`, the z-score was -0.851.

Regarding `COc1cc(S(=O)(=O)N2CCOCC2)ccc1NC(=O)COC(=O)CC12CC3CC(CC(C3)C1)C2`, the z-score was 0.016.

`O=C(Nc1nnc(-c2cccs2)o1)c1ccco1` had a z-score of -0.203.

Turning to `Cc1cc(-c2n[nH]c(=S)n2/N=C/c2ccc(Br)s2)n[nH]1`, the z-score was 4.55 (active).

For `COc1ccc(Cc2c[nH]c(=O)[nH]c2=O)cc1`, the z-score was -0.218.

For `COc1cc(/C=C2\SC(=S)N(CC(=O)Nc3ccccn3)C2=O)cc(OC)c1OC`, the z-score is -0.0617.

In the case of `CC1=C(C(=O)OC(C)C)C(c2cncc(-c3ccc(F)cc3)c2)C(C#N)=C(N)O1` (stereo not drawn), the z-score was -0.367.

`COc1cccc(NC(=O)C(Sc2nc3ccccc3c(=O)n2CC(C)C)c2ccccc2)c1` (stereo not drawn) registered a z-score of 2.63.

For the molecule `Cc1onc(-c2ccccc2Cl)c1C(=O)Nc1cccc2nsnc12`, the z-score stood at 1.17.

For `O=C(O)CCCN1C(=O)/C(=C/c2ccc(-c3nc4ccccc4s3)o2)SC1=S`, the z-score was 0.773.

In turn, `O=C(NC(=S)Nn1cnc2c(cnn2-c2ccccc2)c1=O)c1ccc(Cl)cc1` showed a z-score of 0.0584.

For `Cc1cc(CC(C)C)n(-c2nc3ccccc3c(=O)n2OCC(N)=O)n1`, the z-score was 3.83 (active).

On to `COc1ccc(/C=N/NC(=S)NC2CCS(=O)(=O)C2)cc1` (stereo not drawn), for which the z-score stood at -0.113.

In turn, `CN(C)C(=O)N1CCCC(C(=O)NCc2ccccc2)C1` (stereo not drawn) showed a z-score of -0.341.

`CCOc1cc(/C=N\NC(=O)c2ccc(NC(=O)CC)cc2)ccc1OC(=O)c1ccccc1` showed a z-score of -0.103.

On to `CCCCN1CCc2[nH]c(=S)[nH]c(=O)c2C1`, for which the z-score was determined as -0.178.

The molecule `Cc1cc(NC(=O)c2ccc(S(=O)(=O)N3CCCC3)cc2)nc2c1c(=O)oc1ccccc12` gave a z-score of 0.442.

`O=C(c1ccccc1NS(=O)(=O)c1cccs1)N1CCCC1` returned a z-score of 0.676.

Consider `O=C1N/C(=C/c2ccc(N3CCCC3)cc2)C(=O)N1c1ccccc1`, for which the z-score was -0.886.

Regarding `CCc1ccc(S(=O)(=O)N2CC(=O)Nc3ccccc32)cc1`, the z-score was -0.195.

Regarding `CCn1c(=NC(=O)c2ccc(N3C(=O)CCC3=O)cc2)sc2c(OC)ccc(OC)c21`, the z-score came to -0.536.

Turning to `N=c1sccn1CC(=O)Nc1ccc(S(=O)(=O)N2CCOCC2)cc1`, the z-score stood at 2.19.

`CCCOc1ccc(N2C(=O)CC(SC(=NC)Nc3ccc(F)cc3)C2=O)cc1` (stereo not drawn) had a z-score of -0.0553.

In turn, `O=C(NC(=S)NCCN1CCOCC1)c1ccccc1Br` came in with a z-score of 0.00751.

Regarding `O=C1c2ccccc2C(=O)N1Nc1ccccc1`, the z-score is 4.88 (active).

On to `CCC(C)NC(=O)c1ccccc1C(=O)NC(C)CC` (stereo not drawn), for which the z-score was 0.631.

On to `CN1C2C=C3C(C#N)=C(N)C(C#N)(C#N)[C@@H](c4ccsc4)[C@@H]3C1CC2` (stereo partly drawn), for which the z-score is 4.01 (active).

In turn, `CCOC(=O)c1nnn(-c2nonc2N)c1COc1ccc(F)cc1` came in with a z-score of -0.0888.

Consider `O=C(Nc1nnc(-c2ccc(Cl)cc2)o1)c1ccccc1Br`, for which the z-score is 5.35 (active).

The molecule `N#C/C(=C\c1cn(CCOc2ccccc2F)c2ccccc12)C(=O)NCc1cccs1` came in with a z-score of -0.0588.

`CCCNC(=O)C1CCN(S(=O)(=O)c2ccc(-c3nn[nH]n3)cc2)CC1` registered a z-score of -0.171.

`CC(=O)NNc1nc(-c2ccc(NC(C)=O)cc2)cs1` had a z-score of -0.0151.

`O=C(CN1CCCC1)N1c2ccccc2Sc2ccccc21` had a z-score of -0.191.

With `Oc1c(C=Nc2cccnc2)sc2ccccc12`, the z-score was -0.313.

In the case of `Cc1nc(=O)c(-c2ccccc2)c(C)n1CCO`, the z-score was -0.0934.

Regarding `O=C(NCc1ccncc1)/C(=N/O)c1ccccc1`, the z-score was 1.14.

In turn, `CCC1(C)Cc2nc3[nH]c(=S)n(-c4ccccc4)c(=O)c3cc2CO1` (stereo not drawn) returned a z-score of -0.0711.

`CC(C)(C)NC(=O)C1CCCN(S(=O)(=O)c2cccc3cccnc23)C1` (stereo not drawn) returned a z-score of -0.133.

`CCC(C)(C)NC(=O)C(c1ccc(F)cc1)N(Cc1ccco1)C(=O)c1snc(C(N)=O)c1N` (stereo not drawn) displayed a z-score of -0.00804.

Molecule `CSCSC1=C(C#N)C(c2ccccc2Cl)C(C(C)=O)=C(C)N1` (stereo not drawn) showed a z-score of -2.68.

Regarding `COCC(=O)Nc1nnc(COc2ccc(Cl)cc2)s1`, the z-score is 0.279.

The molecule `O=C(O)c1cc(S(=O)(=O)Nc2ccccc2C(=O)O)ccc1O` registered a z-score of -0.576.

With `O=C(O)C1C2C=CC(C2)C1C(=O)NC1CCN(Cc2ccccc2)CC1` (stereo not drawn), the z-score is 0.581.

In the case of `CCOc1ccccc1NC(=O)c1ccc(F)c(S(=O)(=O)N2CCC3(CC2)OCCO3)c1`, the z-score was determined as 2.77.

In the case of `N=C(N)SCc1nc2ccccn2c1Br`, the z-score was 0.308.

Turning to `O=C(CCC(=O)OCC(=O)c1ccc(Cl)cc1Cl)Nc1cccc2cccnc12`, the z-score is 0.0344.

Consider `N#CCCN1CCN(S(=O)(=O)c2ccc3c(c2)OCCCO3)CC1`, for which the z-score came out at -0.473.

With `CCOCc1c(C(=O)OCC(=O)Nc2ccc(C)c(S(=O)(=O)N(C)C)c2)oc2ccccc12`, the z-score was 9.51 (active).

As for `Cc1nn(CC(=O)NCc2cccc3ccccc23)c(=O)c2ccccc12`, the z-score worked out at -0.0519.

As to `O=C(CNC(=O)c1cccc(F)c1)N/N=C/c1cc(Br)ccc1OC(=O)/C=C/c1ccco1`, the z-score was 2.46.

`Cc1ccc(-c2cc3cccc[n+]3cc2-c2ccc(C)cc2)cc1` registered a z-score of -0.0109.

`COc1cc(C(=O)Nc2nnc(C)s2)cc(OC)c1OC` displayed a z-score of 0.381.

Consider `CC(=O)c1ccc(NC2CC(O)C(O)CO2)cc1` (stereo not drawn), for which the z-score is 2.32.

As to `CCC(=O)OCCn1c(Br)nc2c1c(=O)[nH]c(=O)n2C`, the z-score is -0.265.

Molecule `Cc1occc1-c1nnc(SCC(=O)N(C)CCC#N)n1N` yielded a z-score of 0.286.

For `Cc1[nH]n(-c2ccccc2)c(=O)c1C=Nc1cccc2cccnc12`, the z-score is 0.652.

The molecule `COCCN1C(=O)C(=O)/C(=C(/O)c2ccc(S(=O)(=O)N3CCOCC3)cc2)C1c1ccc(C(C)C)cc1` (stereo not drawn) showed a z-score of 0.0253.

`CCCc1cc(=O)n2[nH]c(-c3ccccc3)cc2n1` returned a z-score of 0.844.

Molecule `Cc1ccc(NC(=O)c2cc(-c3ccccc3)nn2-c2ccccc2)c(Br)c1` came in with a z-score of 0.496.

Consider `CCOC(=O)C(C)On1c(-c2cccc(Cl)c2)nc2ccc([N+](=O)[O-])cc21` (stereo not drawn), for which the z-score was 0.66.

As for `CCn1ncc(Cl)c1C(=O)NC(C)c1ccccc1` (stereo not drawn), the z-score is 0.00989.

The molecule `CC(Sc1ncnc2ccccc12)C(=O)Nc1ccc2c(c1)OCCO2` (stereo not drawn) displayed a z-score of -0.25.

`COc1ccc(C2CC(c3ccc(Br)cc3)Nc3nc(N)nn32)cc1` (stereo not drawn): the z-score is 1.67.

The molecule `COC(=O)Nc1sc2c(c1C(=O)N1CCOCC1)CCC(C)C2` (stereo not drawn) showed a z-score of 0.0522.

Turning to `Cc1ccc(CN(Cc2ccco2)S(=O)(=O)c2ccc(S(=O)(=O)NCC3CCCO3)cc2)cc1` (stereo not drawn), the z-score is -0.00067.

As for `Cc1ccc(S(=O)(=O)NC(C)C(c2cccs2)N2CCN(c3ccccc3)CC2)cc1` (stereo not drawn), the z-score is -0.115.

`CC(C)NS(=O)(=O)c1ccc(NC(=O)C2CC3C=CC2C3)cc1` (stereo not drawn) displayed a z-score of -0.0807.

Take `O=C(CSCC(=O)N1CCCCC1)Nc1nc(-c2ccc(Cl)s2)cs1`: the z-score amounted to 2.68.

Molecule `COc1ccc(-c2nnc(NC(=O)c3ccc(S(=O)(=O)N4CCCc5ccccc54)cc3)o2)cc1` gave a z-score of 2.07.

In turn, `Cc1ccc(-c2noc(CCC(=O)NCC3CCN(Cc4cccc(C)c4)CC3)n2)cc1` registered a z-score of 2.64.

Regarding `Fc1cccc(Cl)c1CSc1nnc(COc2cccc3cccnc23)o1`, the z-score was -0.675.

In the case of `CCc1cccc(CC)c1NC(=O)COC(=O)CCc1cc(OC)c(OC)c(OC)c1`, the z-score amounted to -0.0755.

For the molecule `Cn1cc(C(=O)Nc2cccc(F)c2)cn1`, the z-score is 0.0603.

As for `O=C(N/N=C/c1ccc([N+](=O)[O-])s1)c1ccncc1`, the z-score turned out to be -0.428.

For `CCOc1ccc(OCCOCCNCCOC)cc1`, the z-score is 0.0989.

`c1ccc(CNn2c(N3CCOCC3)nc3ccccc32)cc1` came in with a z-score of 0.241.

On to `S=c1[nH]nc(-c2ccco2)n1/N=C/c1ccc(Br)s1`, for which the z-score was 4.39 (active).

Turning to `O=C(NC(=S)NNC(=O)c1cccs1)c1ccc(Br)o1`, the z-score is 4.37 (active).

On to `CCOC(=O)c1c(-c2ccc(C)o2)csc1NC(=O)CN(C)CC(=O)Nc1ccc(C)cc1`, for which the z-score is -0.104.

Turning to `Cc1ccccc1OCC(=O)N/N=C/c1cccn1C`, the z-score amounted to 2.42.

Molecule `COc1ccc(C(=O)Nc2c(C)ccc3nsnc23)cc1[N+](=O)[O-]` showed a z-score of 0.723.

Turning to `Cc1snc2sc(C(=O)c3ccc(Br)cc3)c(N)c12`, the z-score is -0.378.

For the molecule `COc1cc(CNCc2ccccn2)ccc1OCc1ccc(Cl)cc1`, the z-score was 0.427.

`CCOC(=O)CSc1cc(CS(=O)(=O)c2ccccc2)nc(-c2ccccc2)n1` yielded a z-score of -0.223.
